Measured values reported in PMC5540273 (PLoS ONE, 2017).

Columns and labels:
Conditions in all cases: concentration: 1 μM, replicates: in singlicate; n = 1
MST1 = tested on: T1, MST1
T1 construct: gene STK4

MST2 = tested on: T2, MST2
T2 construct: gene STK3

MST3 = tested on: T3, MST3
T3 construct: gene STK24

MST4 = tested on: MST4
MTOR = tested on: MTOR
MUSK = tested on: MUSK
MYLK2 = tested on: MYLK2
MYLK4 = tested on: MYLK4
MYLK = tested on: MYLK
MYO3A = tested on: MYO3A
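Also: KINOMEscan kinase panel screen.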

Structure (SMILES)	%Inh (MST1) [%]	%Inh (MST2) [%]	%Inh (MST3) [%]	%Inh (MST4) [%]	%Inh (MTOR) [%]	%Inh (MUSK) [%]	%Inh (MYLK2) [%]	%Inh (MYLK4) [%]	%Inh (MYLK) [%]	%Inh (MYO3A) [%]
O=c1cc(N2CCOCC2)nc2n(Cc3cccc4ccccc34)ccn12 [GSK2333389]	0	9	0	0	0	0	0	0	0	0
Fc1ccc(-c2nn3c(OCC(F)(F)F)cccc3c2-c2ccncc2)cc1 [GW514784]	0	0	12	0	35	0	1	0	15	72
NCC(NC(=O)c1cc(-c2cn[nH]c2)c(-c2ccnc3[nH]ccc23)s1)c1ccccc1.O=C(O)C(F)(F)F.O=C(O)C(F)(F)F (centres unmarked) [GSK1325775]	0	12	1	45	5	0	45	100	63	32
Cc1nnc(-c2ccc3occ(-c4ccc(C(C)O)cc4)c3c2)o1 (centres unmarked)	0	0	0	0	0	4	14	4	26	0
COc1ccc(Nc2nccc(N3CCC(NC(=O)Nc4cccc(C(C)=O)c4)C3)n2)cc1 (centres unmarked) [GSK1379731]	4	0	0	0	16	3	0	0	0	0
